Results reported in paper PMC7819943, “Rice protein-binding microarrays: a tool to detect cis-acting elements near promoter regions in rice”.
Whole data set: some 68,000 sequences, median “fluorescence intensity (a.u.)” near 9,100, cut for the highest 2% near 16,000. For the sample, the highest values were picked, then their nearest neighbours and some sequences at random.

Target: OsWRKY34 (Oryza sativa, UniProt Q0JBA9 1-250)
Test: protein-binding microarray (RPBM); PBS, 2% BSA, 51.3 ng/ul salmon testes DNA, 50 uM zinc acetate, 200 nM TF, 25 C, 1 h; high values mean tight binding
Details: protein: recombinant; tags: N-terminal polyhistidine and DsRed monomer fusion (pET32a); label: CyDye5-dUTP incorporated in the synthesized complementary strand; 3' TTTTT single-stranded linker to array surface; dsDNA, one strand shown
In short: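 Polyhistidine-tagged DsRed fusions of transcription factors, joined at the N-terminus, were expressed in E. coli BL21-CodonPlus and isolated on Ni–NTA. They were incubated at 200 nM for 1 h at 25 °C on a custom Agilent array, double-stranded and BSA-blocked, in PBS with 2% BSA, salmon testes DNA and 50 µM zinc acetate. The binding signal is per-feature fluorescence intensity (arbitrary units) read on an Axon 4000B scanner after washing.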

Chain of OsWRKY34 (Q0JBA9 entry or part of it): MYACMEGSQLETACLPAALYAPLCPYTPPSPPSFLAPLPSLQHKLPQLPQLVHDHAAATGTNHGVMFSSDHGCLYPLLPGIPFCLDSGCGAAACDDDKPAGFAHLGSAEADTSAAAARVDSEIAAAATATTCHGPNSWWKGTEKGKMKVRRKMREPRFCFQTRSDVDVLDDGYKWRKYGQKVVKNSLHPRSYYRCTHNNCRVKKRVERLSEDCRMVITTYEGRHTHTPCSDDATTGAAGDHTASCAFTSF

Sequence	binding signal
CTAGATTCGTTTTTTATGGGGTGGAGGGAGTACATGCCTTCGGAGTCACCTAGTGCAG	12800 fluorescence intensity (a.u.)
AGCCAGCCCAAAAGCCACGCCGTCCACTCCATCTCCGCCTCGGAGTCACCTAGTGCAG	8440 fluorescence intensity (a.u.)
TGTGCTAAAAAAGTCAACGGTGTCAAATATTTCGAAACGGCGGAGTCACCTAGTGCAG	14700 fluorescence intensity (a.u.)
GCAAGTACTTGGTGGTATATGTTGTTTGGAATAAAAAGGTCGGAGTCACCTAGTGCAG	8320 fluorescence intensity (a.u.)
GCAACTGTGTTTTCAATTCTGCAAATGCTATTCTCTGTTACGGAGTCACCTAGTGCAG	11800 fluorescence intensity (a.u.)
GTTAACTTTTGGTAGTTGCAGGGGTTCTATAGGTGGGCAGCGGAGTCACCTAGTGCAG	8640 fluorescence intensity (a.u.)
GCTTCAAACTCGAGCTTCTACCAGTACCAGCTACCAGGTGCGGAGTCACCTAGTGCAG	8190 fluorescence intensity (a.u.)
TCACGGCTCATTTTTGAAATAAGTTTTTAGCACAGTTTATCGGAGTCACCTAGTGCAG	8740 fluorescence intensity (a.u.)
TATATATATATATATATATATATATATATATATAAGCGTCCGGAGTCACCTAGTGCAG	11300 fluorescence intensity (a.u.)
CTGTATGGCCACCGTCGCAGCTCGTCCTACACGTTTCTCACGGAGTCACCTAGTGCAG	10600 fluorescence intensity (a.u.)
TTTTCTCTCCTGTTTTGGGAGGGTTTTCCACGTTAAATCTCGGAGTCACCTAGTGCAG	8230 fluorescence intensity (a.u.)
CTATAGGTGGATTTTTAGGGACTCACCCGTAAAAACAGGTCGGAGTCACCTAGTGCAG	26800 fluorescence intensity (a.u.)
ACATTGGGTTGGAGTGGATTATTTTTTTCCTTTGTTTTCCCGGAGTCACCTAGTGCAG	14200 fluorescence intensity (a.u.)
ATGTAGGGGTTCCTGCTGCTGCTGTTCTGCCCATTCAACACGGAGTCACCTAGTGCAG	8880 fluorescence intensity (a.u.)
GCGATGTCGGTGTGTGGGTGGTGGTATATTTTTCCTTTTTCGGAGTCACCTAGTGCAG	18000 fluorescence intensity (a.u.)
CCAACCGCCGCGCCGCTTCGCTGTCTTCACCGTGCCGCTCCGGAGTCACCTAGTGCAG	8620 fluorescence intensity (a.u.)
GCTTGCTTTGTCACATGCAGTTTTACACCTTTTATTTCTCCGGAGTCACCTAGTGCAG	10400 fluorescence intensity (a.u.)
TGCATTTCAATTCAAATTTAAGTTGATTCGTTGACTTGTTCGGAGTCACCTAGTGCAG	10100 fluorescence intensity (a.u.)
CCTGCCGTTTTCTTTTTCTTTTTCTTTCCTTTTCCTTTTTCGGAGTCACCTAGTGCAG	17000 fluorescence intensity (a.u.)
TTGCAGCTGTCCTCTCTACCTTAACCCTTTGACCAGTGCTCGGAGTCACCTAGTGCAG	9130 fluorescence intensity (a.u.)
TTGCTTTTGTGTTCGGTTTTTCTATTTTTTCTATTTTCTTCGGAGTCACCTAGTGCAG	13700 fluorescence intensity (a.u.)

Sequence	binding signal
CAACCCCTTACTTCATCACCTACTCATGTCAACACATAGCCGGAGTCACCTAGTGCAG	8850 fluorescence intensity (a.u.)
GGTGGTCTTCTTTTTTTGCGGTGGAGTTGGATTTGGGTTGCGGAGTCACCTAGTGCAG	13000 fluorescence intensity (a.u.)
TTGGATTGGTTTCTTTCTGCTCTGTTGCAGCTCCGTTGTCCGGAGTCACCTAGTGCAG	9560 fluorescence intensity (a.u.)
TGAAGCATGTGGTGGGCATTTTCGTCTTTCTCGAATTCATCGGAGTCACCTAGTGCAG	9980 fluorescence intensity (a.u.)
AAGGGTTATCGACCTACGCCTGCTGGCCCTTTTCGGCTTTCGGAGTCACCTAGTGCAG	9300 fluorescence intensity (a.u.)
TGCATTGACCAGGTCAACGGGAGAGGGAGGGGCAAAATCGCGGAGTCACCTAGTGCAG	19600 fluorescence intensity (a.u.)
GAGGTGGGTGTGGAACTGTGGATGCGGGTCGGGGAGATCGCGGAGTCACCTAGTGCAG	16900 fluorescence intensity (a.u.)
TCCGCCCTCTGACCGCGGCGCCAAAGCTCCTCCGCGCGCGCGGAGTCACCTAGTGCAG	8030 fluorescence intensity (a.u.)
CTATGATTGGTCAAGTGCTGTTGCTATTTCTCTGCTGATACGGAGTCACCTAGTGCAG	10200 fluorescence intensity (a.u.)
CCGCGGCCCAATAGCTCTTAGCCCATTGCCATCCGCCATCCGGAGTCACCTAGTGCAG	9820 fluorescence intensity (a.u.)
GCAATCCGTGTAATTAATTATTTTTTCGTTTATACTCTCTCGGAGTCACCTAGTGCAG	10200 fluorescence intensity (a.u.)
AGGGGTGGATGCGCGTGGGCTGGTGGTGGTGGTGGGGATGCGGAGTCACCTAGTGCAG	19100 fluorescence intensity (a.u.)
GAGGAGAGCAGAACAGAACAAGAGGAGGAGAACAAAAAAACGGAGTCACCTAGTGCAG	8230 fluorescence intensity (a.u.)
GTTTTTCCTCTCTGCTTGTAACGCGTGATGTAAAATTTTCCGGAGTCACCTAGTGCAG	11000 fluorescence intensity (a.u.)
ACGTGTACGGCGCGGGGTGGAGGTGAGGGGTGGTGGGGCCCGGAGTCACCTAGTGCAG	18000 fluorescence intensity (a.u.)
GGTCAAATACGTACTAAAAAGTCAACGGTGTCAAACATTTCGGAGTCACCTAGTGCAG	12900 fluorescence intensity (a.u.)
TACACTAACCCTACCATCCCGTACACCACCGAAACCCTAACGGAGTCACCTAGTGCAG	8330 fluorescence intensity (a.u.)
GTCTTTTCTTCAAGGTTATCTTTTTTGTCCCTTTTTTATTCGGAGTCACCTAGTGCAG	15200 fluorescence intensity (a.u.)
GCCGCCGCCCGCCGCCGCCGAGACCGACCCGACCACGATGCGGAGTCACCTAGTGCAG	8960 fluorescence intensity (a.u.)
TTAAATATTTGAGGGGTCGATATTTCTGGTATTGGTATTACGGAGTCACCTAGTGCAG	10500 fluorescence intensity (a.u.)
CCCCTATTTAGCCGCGCCATTTTCCCCTCGCTAGCTGTGTCGGAGTCACCTAGTGCAG	8400 fluorescence intensity (a.u.)
